Measured values taken from PubChem BioAssay (NCI).
This is part of a sample that, as a whole, favours compounds with a hit. Of some 83,000 tested, about 20% had one in any assay.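 Plates (96-well) were seeded with cells, treated with compound at one concentration, and incubated for 48 hours before percent growth was determined.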 Values without a mark were called inactive. Calls of active or inactive are those of the source. Rule for the calls: active = growth percent below 10; inactive = the rest.

What was measured:
Assay in all cases: NCI-60 one-dose screen, 48 h (100 = growth as untreated, 0 = no growth, -100 = all killed)
Conditions in all cases: 10 µM unless noted
[1] = test system: DU-145 prostate
[2] = test system: K-562 leukemia
[3] = test system: MALME-3M melanoma
[4] = test system: MDA-MB-231 breast
[5] = test system: RXF 393 renal
[6] = test system: SF-268 CNS
[7] = test system: SF-295 CNS
[8] = test system: SF-539 CNS
[9] = test system: UACC-257 melanoma
[10] = test system: M14 melanoma
[11] = test system: HCT-15 colon
[12] = test system: HT29 colon
[13] = test system: SNB-75 CNS
[14] = test system: SNB-19 CNS
[15] = test system: U251 CNS
[16] = test system: PC-3 prostate
[17] = test system: SK-MEL-5 melanoma
[18] = test system: UACC-62 melanoma
[19] = test system: LOX IMVI melanoma
[20] = test system: SK-MEL-28 melanoma

SMILES | growth [1] | growth [2] | growth [3] | growth [4] | growth [5] | growth [6] | growth [7] | growth [8] | growth [9] | growth [10] | growth [11] | growth [12] | growth [13] | growth [14] | growth [15] | growth [16] | growth [17] | growth [18] | growth [19] | growth [20]
COc1cc(/C=N/NC(=O)Cn2c(C(C)C)nc3ccccc32)ccc1O | 110% | 100% | 105% | 95.5% | 95.7% | 91.2% | 104% | 94.4% | 98.2% | 92.6% | 98.7% | 98.2% | 81.5% | 99.4% | 110% | 94.8% | 97.6% | 89.8% | 102% | 109%
CC/C=C/C/C=C/C/C=C/C/C=C/C/C=C/C/C=C/CCC(=O)Nc1ccn([C@@H]2O[C@H](CO)[C@@H](O)C2(F)F)c(=O)n1 | 13.8% | 38.4% | 64.3% | 54.9% | 24.9% | 19.1% | 16.2% | 7.06% (active) | 48.2% | -22.7% (active) | 41.7% | 36.4% | 37.4% | 7.11% (active) | 22.4% | 41% | 31.3% | -12.3% (active) | -49.9% (active) | 74.9%
CCOC(=O)c1c(/C=C/C(=O)O)nc2ccccc2c1/C=C/c1ccccc1 | 14.2% | 23.9% | 51.4% | 57.5% | 11.3% | 40.7% | 73.6% | 19.8% | 49.6% | 63% | 23.9% | 49.9% | 15% | 61.1% | 51.2% | 53.5% | 53.7% | 45.5% | 28.1% | 45.8%
Fc1cnc(NC2CC2)nc1-c1cnc2ccc(N3CCOCC3)cn12 | 7.39% (active) | 10.9% | -33.7% (active) | 2.98% (active) | -47.1% (active) | 0.958% (active) | 3.46% (active) | -35% (active) | -7.35% (active) | -26% (active) | 1.15% (active) | 0.985% (active) | -42.9% (active) | 11.5% | 8.28% (active) | 5.58% (active) | -53.1% (active) | -80.6% (active) | 4.17% (active) | -4.09% (active)
CC1(c2ccccc2)NC(=O)N(NC(=O)CSc2nc(-c3cccs3)nc3ccccc23)C1=O (stereo not given) | 106% | 88.8% | 100% | 90.9% | 78.1% | 97.8% | 99.3% | 95% | 83.5% | 109% | 91.2% | 108% | 96.4% | 92.2% | 94.6% | 90.8% | 85.2% | 69% | 95.9% | 115%
Cc1ccc(Cl)cc1NC(=O)c1cc2ccccc2cc1O | 7.76% (active) | -33.7% (active) | -32.6% (active) | -56.8% (active) | -15.6% (active) | 9.58% (active) | -9.44% (active) | -0.708% (active) | -7.13% (active) | 2.88% (active) | 8.41% (active) | 7.43% (active) | -14.3% (active) | 22.8% | 2.92% (active) | -12.6% (active) | -74.4% (active) | -11.5% (active) | 3.41% (active) | 9.98% (active)
O=C(NCCNc1cc(-c2cn(-c3ccccc3)nc2-c2cccc(O)c2)ccn1)Nc1ccccc1 | 92.8% | 35.4% | 92.3% | 57.1% | 89.5% | 81.3% | 75.8% | 89.5% | 58.7% | 72.2% | 62.7% | 27.3% | 66.2% | 82.4% | 56.4% | 45.7% | 63.9% | 70% | 82.5% | 103%
COc1cc(C2CC(=O)Nc3c2c(C)nn3-c2nc3ccccc3[nH]2)c(OC)c(OC)c1OC (stereo not given) | 53.8% | 20.5% | 55.1% | 72.3% | 61.5% | 50.9% | 19.8% | 63.7% | 60.6% | 17% | 33% | 80.7% | 1.94% (active) | 62.9% | 42% | 51.9% | 46.7% | 40.7% | 67.7% | 72.3%
CC(C)(C)C(CCc1ccc(Cl)cc1)N1CCN(C2CCCCC2)CC1 (stereo not given) | 25.3% | 9.18% (active) | 83.4% | 12.3% | 83.2% | 43.8% | 72.6% | 81.2% | 51.4% | 31.9% | 38.1% | 12.6% | 77.7% | 70.6% | 38.1% | 27.7% | 46.4% | 46.8% | -20.3% (active) | 83.1%
O=c1c2cc(F)ccc2sc2c(NCCCN3CCCC3)nc3ccccc3c12 | 60.1% | -29.7% (active) | 26.5% | 21.1% | 22.7% | 47.6% | 55.1% | 65.3% | 54.2% | -64.2% (active) | 7.59% (active) | 5.1% (active) | 21.5% | 53.6% | 33.2% | 43.8% | 58.8% | -75.9% (active) | -87.1% (active) | -52.8% (active)
COc1cccc(-c2nn(-c3ccccc3)cc2-c2ccnc(NCCNC(=O)Nc3ccc(Cl)c(Cl)c3)c2)c1 | 2.24% (active) | 2.28% (active) | 25.3% | -22.9% (active) | -9.27% (active) | 9.11% (active) | 2.94% (active) | -0.925% (active) | 16% | -36.8% (active) | 7.83% (active) | -20.5% (active) | -1.39% (active) | 28.9% | -11.6% (active) | 4.19% (active) | 3.01% (active) | -14.2% (active) | -68.8% (active) | 16.1%
O=Cc1ccc(O)c2ncccc12 | 41.9% | -23.6% (active) | 19% | 54.2% | 76.6% | 19.1% | 29.2% | 25.1% | 27.9% | 21.4% | 22.9% | 87.7% | 73.9% | 68.1% | 25.3% | 16.6% | 44% | 45.1% | -68.5% (active) | 38.6%
CC(=O)OC[C@H]1OC(Sc2sc(C(=O)c3ccc(Br)cc3)c(N)c2-c2nc3ccccc3s2)[C@H](OC(C)=O)[C@@H](OC(C)=O)[C@@H]1OC(C)=O (stereo not given in full) | 35.8% | 66.4% | 20% | 10.4% | 70.8% | 60.9% | 69.6% | 15.7% | 80.1% | 61.6% | 59.8% | 63.1% | -16.7% (active) | 75.2% | 57.6% | 71.3% | 22.1% | 89.3% | 37.1% | 70.7%
CCCCCCCCCOc1c(OC)cc(C2CC(=O)Nc3c2c(C)nn3-c2nc3ccccc3[nH]2)cc1OC (stereo not given) | 1.94% (active) | 9.07% (active) | -58.3% (active) | -75% (active) | -83.4% (active) | -58.8% (active) | -59.1% (active) | -86.3% (active) | 15.5% | -25.5% (active) | -30.8% (active) | -37.9% (active) | -48.8% (active) | -4% (active) | -51.6% (active) | -3.05% (active) | -99.4% (active) | -62.4% (active) | -95.8% (active) | -47.4% (active)
CCCCC1CCCCN1C(=O)OCC (stereo not given) | 108% | 107% | 108% | 107% | 152% | 106% | 127% | 99.7% | 108% | 101% | 103% | 94.1% | 97.8% | 106% | 96.1% | 93.5% | 111% | 107% | 101% | 104%
CN1CCN(C(=O)c2c3c(n4ccccc24)C(=O)c2ncccc2C3=O)CC1 | 56.8% | 54.1% | 72.1% | 79.5% | 60.8% | 52.9% | 73.5% | 58% | 97.7% | 49% | 46% | 93.3% | 39.9% | 50.4% | 66.5% | 54.8% | 65.6% | 39.3% | 30.3% | 103%
